According to PubChem BioAssay (NCI):
The panel holds about 83,000 compounds, 20% with a hit somewhere; the sample as a whole holds those more often.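 Step 1: grow cells in 96-well plates. Step 2: add test compound at a single concentration. Step 3: incubate 48 h. Step 4: record percent growth.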 Unmarked numbers belong to inactive results. Active and inactive are the calls of the source. How the source made its calls: active means growth percent below 10; inactive means the rest.

system: SR leukemia; assay: NCI-60 one-dose screen, 48 h (100 = growth as untreated, 0 = no growth, -100 = all killed); conditions: 10 µM unless noted

Row | Structure (SMILES) | growth
1 | O=C(CCn1c[n+](CC(=O)c2ccc(F)cc2)c2ccccc21)Nc1cccc2cccnc12 | 79.5%
2 | COc1cc(-c2nc(-c3ccccc3)[nH]c2-c2ccnc(NCCCNS(=O)(=O)c3cccc(F)c3)n2)ccc1Cl | 32.2%
3 | N#Cc1c(NC(=O)c2cccc(C(F)(F)F)c2F)sc2c1CCC(=O)C2 | 0.648% (active)
4 | COC[C@]12CCC(C)(C)C[C@H]1C1=CC[C@@H]3[C@@]4(C)CCCNC(C)(C)[C@@H]4CC[C@@]3(C)[C@]1(C)CC2 | -55% (active)

system: RPMI-8226 leukemia; assay: as above; conditions: 10 µM unless noted

Row | Structure (SMILES) | growth
5 | CCOC(=O)C(=O)CC(=O)N1C(=S)NC(=O)C1CC(C)C (stereo not drawn) | 107%
6 | COC(=O)C(Cc1ccccc1)Nc1nc(NC(Cc2ccccc2)C(=O)OC)nc(N2CCOCC2)n1 (stereo not drawn) | 98.5%
7 | COc1c(N2CC3CCCNC3C2)c(F)cc2c(=O)c(C(=O)N/N=C/c3ccc(F)cc3)cn(C3CC3)c12 (stereo not drawn) | 60.2%
8 | CC(=O)C1=C(C)NC(NNC(N)=S)=NC1c1ccccc1 (stereo not drawn) | 108%
9 | Cn1cc(-c2nnc(N)nc2-c2c[nH]c3ccc(F)cc23)c2cc(F)ccc21 | 65.6%
10 | Oc1[nH]c2ccccc2c1Nn1c(N=N/C=c2/ccc3c(c2)C=NN=3)n[nH]c1=S | 91%
11 | Cc1ccc2c(c1)C13C(=C2Br)CCCN1C(=O)c1ccccc13 (stereo not drawn) | 80.4%
12 | CCO/C=N/C1=C(C#N)C(c2ccc(Cl)cc2)c2sc3c(CC)cccc3c2O1 (stereo not drawn) | 9.39% (active)
13 | C=C(C=O)[C@@H]1CC[C@]2(COC(C)=O)CC[C@]3(C)C(CC[C@@H]4[C@@]5(C)CC[C@H](OC(C)=O)C(C)(C)[C@@H]5CC[C@]43C)[C@@H]12 (stereo partly drawn) | -18.4% (active)
14 | O=C(O)c1ccc(-n2cc(CNc3cc(F)c(F)c(F)c3)c(-c3ccc(F)cc3)n2)cc1 | 76.3%
15 | COc1cc2nc(Cl)nc(Nc3cccc(C4=Nc5c(N)nc(N)nc5NC(c5ccc(Cl)cc5)C4)c3)c2cc1OC (stereo not drawn) | -18.9% (active)
16 | CNC(=O)c1cc(N2CCc3cc(NC(=O)Nc4ccc(Cl)c(C(F)(F)F)c4)ccc32)ccn1 | 33.6%
17 | N=c1c2cc(-c3ccccc3)oc2ncn1/N=C/c1ccc(Br)cc1 | 92.4%
18 | NC(N)=Nc1ccc(Oc2cccc(NC(N)=Nc3ccc(Br)c(C(F)(F)F)c3)c2)cc1 | 45.5%
19 | CN(Cc1ccccc1)S(=O)(=O)/N=C1\NC(=O)NC1=C(Cl)Cl | -1.12% (active)
20 | COc1ccc(S(=O)(=O)NCCCNc2nccc(-c3[nH]c(-c4ccccc4)nc3-c3ccc(Cl)c(O)c3)n2)cc1 | 49.8%
21 | O=C(CN1CCN(c2cc(=O)n(-c3ccccc3)c3ccccc23)CC1)Nc1nc(-c2ccc(Cl)cc2)cs1 | 36.7%
22 | CC(=O)c1nnn(-c2c(C(=O)n3nc(C)cc3C)sc(=S)n2-c2ccccc2)c1C | 101%
23 | O=C1[C@H]2Cc3c([nH]c4ccccc34)[C@@H](c3ccc(Br)cc3)N2C(=O)CN1C1CCN(CC2CCCCC2)CC1 | -35% (active)
24 | NS(=O)(=O)c1ccc(Nc2nc(Nc3ccccc3)nc3nnc(SCC(=O)NC4CCCCC4)n23)cc1 | 105%

Row | Structure (SMILES) | growth
25 | Cn1ccnc1C(=O)/C=C/C=C/c1ccc(C(=O)Nc2ccc(F)cc2)cc1 | -5.49% (active)
26 | O=C1[C@H]2Cc3c([nH]c4ccccc34)[C@@H](c3ccc(Cl)cc3)N2C(=O)CN1C1CCN(Cc2ccccc2)CC1 | 17%
27 | NC(N)=Nc1ccc(Oc2cccc(Nc3ccc(Br)c(C(F)(F)F)c3)c2)cn1 | -40% (active)
28 | CCn1c2ccccc2c2cc(-n3nncc3-c3ccccc3)ccc21 | 19.8%
29 | CN1CCN(Cc2ccc(NC(=O)c3cncc(C#Cc4cnc5ccc(OCC(C)(C)O)nn45)c3)cc2C(F)(F)F)CC1 | -27.6% (active)
30 | Cc1ccc(-n2c(/C=C3\C(=O)Nc4ccccc43)ccc2CO)cc1 | 69.4%
31 | Cc1c(F)cc(C(N)=O)cc1NCC(=O)Nc1ccc([N+](=O)[O-])cc1 | 110%
32 | CCOC(=O)c1c(N)c(C#N)cn1-c1cc(OC)c(OC)c(OC)c1 | 104%
33 | O=c1[nH]c(Sc2sc3ccc(Cl)cc3c2CBr)nc(=S)[nH]1 | 24.2%
34 | CC(=O)c1ccc(Nc2nc(SCC(C)C)nc(-c3ccccc3)c2C#N)cc1 | 111%
35 | CS(=O)(=O)c1ncc(-c2ccccc2)cn1 | 108%
36 | CNC(=O)c1c(NC(=O)c2ccccc2C(F)(F)F)sc2c1CCC(=O)C2 | -0.77% (active)
37 | NC(N)=Nc1ccc(Nc2cccc(Oc3ccc(Cl)c(C(F)(F)F)c3)c2)cn1 | -40.8% (active)
38 | CC(C)c1ccc(NCc2cn(-c3ccc(C(=O)O)cc3)nc2-c2cc(C(F)(F)F)cc(C(F)(F)F)c2)cc1 | 65.7%
39 | COc1cc2nc(Cl)nc(Nc3cccc(C4=Nc5c(N)nc(N)nc5NC(c5ccccc5)C4)c3)c2cc1OC (stereo not drawn) | 49%
40 | O=C(CCn1c[n+](CC(=O)c2ccc(F)cc2)c2ccccc21)Nc1cccc2cccnc12 | 35.1%
41 | COc1cc(-c2nc(-c3ccccc3)[nH]c2-c2ccnc(NCCCNS(=O)(=O)c3cccc(F)c3)n2)ccc1Cl | 27.2%
42 | N#Cc1c(NC(=O)c2cccc(C(F)(F)F)c2F)sc2c1CCC(=O)C2 | -24.6% (active)
43 | COC[C@]12CCC(C)(C)C[C@H]1C1=CC[C@@H]3[C@@]4(C)CCCNC(C)(C)[C@@H]4CC[C@@]3(C)[C@]1(C)CC2 | -34.8% (active)
